Assay results: article PMC4336329 (PLoS ONE, 2015)
Out of some 310,000 compounds screened, about 14,000 (4.5%) showed an effect of 50% or more. The effect is printed as a negative number. The sample holds strong results, similar compounds and a random draw of the others, so the mix is not that of the screen.

molecular target: human ether-à-go-go-related gene (hERG) potassium channel (human, UniProt Q12809); assay: primary screen, population patch clamp on CHO cells stably expressing hERG; higher = less effect of the substance
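Note: peak tail current of the secondary pulse compared with the same well before compound.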

Sequence of human ether-à-go-go-related gene (hERG) potassium channel (Q12809 whole entry, looked up): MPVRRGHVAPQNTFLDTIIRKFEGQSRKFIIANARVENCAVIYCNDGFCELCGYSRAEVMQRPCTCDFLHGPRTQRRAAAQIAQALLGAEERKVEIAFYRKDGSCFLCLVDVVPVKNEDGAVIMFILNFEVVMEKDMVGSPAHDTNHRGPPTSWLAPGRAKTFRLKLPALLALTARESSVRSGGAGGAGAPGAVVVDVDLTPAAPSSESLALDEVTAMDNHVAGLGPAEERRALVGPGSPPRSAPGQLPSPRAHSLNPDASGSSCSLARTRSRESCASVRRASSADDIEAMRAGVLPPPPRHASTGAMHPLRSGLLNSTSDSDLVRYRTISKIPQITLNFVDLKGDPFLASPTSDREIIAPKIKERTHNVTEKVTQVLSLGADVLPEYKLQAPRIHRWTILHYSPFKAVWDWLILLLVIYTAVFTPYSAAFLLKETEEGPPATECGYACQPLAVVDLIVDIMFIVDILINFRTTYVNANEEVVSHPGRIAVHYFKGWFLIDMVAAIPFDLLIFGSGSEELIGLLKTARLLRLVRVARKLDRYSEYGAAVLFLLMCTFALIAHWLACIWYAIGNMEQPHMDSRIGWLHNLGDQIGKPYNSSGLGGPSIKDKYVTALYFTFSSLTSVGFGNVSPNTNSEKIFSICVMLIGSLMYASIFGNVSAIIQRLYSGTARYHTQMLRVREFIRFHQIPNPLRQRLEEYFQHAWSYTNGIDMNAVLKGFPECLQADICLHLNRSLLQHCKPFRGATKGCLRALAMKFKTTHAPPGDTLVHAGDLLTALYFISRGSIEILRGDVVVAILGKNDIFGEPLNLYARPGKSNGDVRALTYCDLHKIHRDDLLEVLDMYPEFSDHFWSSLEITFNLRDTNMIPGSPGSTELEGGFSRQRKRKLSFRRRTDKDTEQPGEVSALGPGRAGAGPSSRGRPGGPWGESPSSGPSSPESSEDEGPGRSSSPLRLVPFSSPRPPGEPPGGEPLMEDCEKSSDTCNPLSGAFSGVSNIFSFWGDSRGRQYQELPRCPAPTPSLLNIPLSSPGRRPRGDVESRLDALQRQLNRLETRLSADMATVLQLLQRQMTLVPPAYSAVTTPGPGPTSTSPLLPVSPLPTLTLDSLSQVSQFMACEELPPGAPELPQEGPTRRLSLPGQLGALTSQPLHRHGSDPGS

Going from `CN1CCN(NC(=O)c2cc(-c3cccc(Cl)c3)nc3ccccc23)CC1` to `CSc1ccc(CN2CCN(S(=O)(=O)Cc3ccccc3)CC2)cc1`, the “hERG current change (%, negative = inhibition) at 10uM” value rises from -35.9% to 1.28%.

First: O=S(=O)(N1CCCCC1)N1CCN(c2ccc(F)cc2)CC1
Second: CC(NS(C)(=O)=O)C(c1cccs1)N1CCN(c2ccc(F)cc2)CC1 (stereo not shown)
The “hERG current change (%, negative = inhibition) at 10uM” value of the first is lower: -35.9% for the first, -11.4% for the second.

First: CCN1C(=O)NC(=O)/C(=C\c2ccc(N3CCOCC3)cc2OC)C1=O
Second: CCOc1ccccc1NC(=O)c1ccc(S(=O)(=O)N2CCOCC2)cc1
The “hERG current change (%, negative = inhibition) at 10uM” value of the first is higher: 13.7% for the first, -2.46% for the second.

Compared with `CCC(OC(=O)c1nsc(Cl)c1Cl)C(=O)NCCc1ccccc1` (stereo not shown), `CC(OC(=O)c1nsc(Cl)c1Cl)C(=O)NCCc1ccccc1` (stereo not shown) is lower in “hERG current change (%, negative = inhibition) at 10uM” value: 16% for the first, -65.4% for the second.

Compared with `COc1ccc(CCNC(=O)C(C)OC(=O)c2nsc(Cl)c2Cl)cc1OC` (stereo not shown), `COc1cccc(CNC(=O)COC(=O)c2cc(Br)c(Br)s2)c1` is higher in “hERG current change (%, negative = inhibition) at 10uM” value: 12.4% for the first, 14.8% for the second.

Compared with `COc1ccc(CC(=O)N/N=C/c2cc([N+](=O)[O-])cc(Br)c2O)cc1`, `Cc1cc(=O)oc2cc(OCC(=O)Nc3ccccc3C(=O)O)ccc12` is higher in “hERG current change (%, negative = inhibition) at 10uM” value: 6.88% for the first, 11.6% for the second.

First: CCOC(=O)/C=C1\CN(Cc2cc(OC)c(OC)c(OC)c2)S(=O)(=O)c2ccc(C(F)(F)F)cc21
Second: COc1ccc(C2=NC(=O)/C(=C\c3cc(OC)c(OC)c(OC)c3)O2)cc1
The “hERG current change (%, negative = inhibition) at 10uM” value of the first is lower: -11.3% for the first, 8.26% for the second.

First: CCn1nc(NS(=O)(=O)c2ccccc2)c2cc3cccc(C)c3nc21
Second: Cc1cccn2cc(-c3ccc(F)cc3)nc12
The “hERG current change (%, negative = inhibition) at 10uM” value of the first is higher: 6.7% for the first, -14.1% for the second.

Going from `CCN(CC)C(=O)C1CCN(Cc2ccc(Br)cc2)CC1.O=C(O)C(=O)O` to `CCN(Cc1ccccc1)C(=O)C1CCN(Cc2ccc(SC)cc2)CC1.O=C(O)C(=O)O`, the “hERG current change (%, negative = inhibition) at 10uM” value falls from -51.4% to -71.8%.

First: O=C(C1CCN(Cc2ccc(F)cc2)CC1)N(CCO)Cc1ccccc1
Second: CCN(Cc1ccccc1)C1CCN(Cc2ccc(SC)cc2)CC1.O=C(O)C(=O)O
The “hERG current change (%, negative = inhibition) at 10uM” value of the first is higher: -10.6% for the first, -69.3% for the second.

Going from `CCN(CC)C(=O)C1CCN(Cc2ccc(OCc3ccccc3)c(OC)c2)CC1.O=C(O)C(=O)O` to `CCN(Cc1ccccc1)C(=O)C1CCN(Cc2ccc(OC)c(OC)c2OC)CC1.O=C(O)C(=O)O`, the “hERG current change (%, negative = inhibition) at 10uM” value falls from -32% to -43.4%.

Going from `CSc1ccc(CN2CCC(N3CC(C)OC(C)C3)CC2)cc1.O=C(O)C(=O)O` (stereo not shown) to `CCN(CC)C(=O)C1CCCN(Cc2ccc(N(C)C)cc2)C1` (stereo not shown), the “hERG current change (%, negative = inhibition) at 10uM” value rises from -20.5% to -12.5%.

Going from `CCCC(C)C(=O)Nc1nc(C)c(-c2csc(Nc3ccccc3OC)n2)s1` (stereo not shown) to `COc1ccc(-c2cn3cccc(C)c3n2)cc1F`, the “hERG current change (%, negative = inhibition) at 10uM” value falls from 14.5% to -61.7%.

Going from `CC(=O)CCn1cnc([N+](=O)[O-])n1` to `O=C(CCNC(=O)c1ccc([N+](=O)[O-])cc1)Nc1nccs1`, the “hERG current change (%, negative = inhibition) at 10uM” value falls from 23% to 1.93%.

Going from `O=C(O)CC1SC(N/N=C/c2ccc(Br)cc2)NC1=O` (stereo not shown) to `CC(=O)c1c(C)[nH]c(C(=O)OCc2cc(=O)n3cc(Br)ccc3n2)c1C`, the “hERG current change (%, negative = inhibition) at 10uM” value falls from 6.6% to -3.69%.

Compared with `Cc1ccc(C2=NN(CC(=O)NCc3ccccn3)C(=O)CC2)cc1`, `CCCOc1ccccc1/C=C1\SC(N2CCCCC2)=NC1=O` is lower in “hERG current change (%, negative = inhibition) at 10uM” value: -11.6% for the first, -12.3% for the second.

First: COCCn1c(N)c(Sc2ccc([N+](=O)[O-])cc2)c(=O)[nH]c1=O
Second: CCCCn1c(N)c(Sc2ccc([N+](=O)[O-])cc2)c(=O)[nH]c1=O
The “hERG current change (%, negative = inhibition) at 10uM” value of the first is higher: -46.5% for the first, -79.5% for the second.

First: CCCn1c(N)c(Sc2ccc([N+](=O)[O-])cc2)c(=O)n(CCC)c1=O
Second: CCCn1c(N)c(Sc2ccc(Cl)cc2)c(=O)n(CCC)c1=O
The “hERG current change (%, negative = inhibition) at 10uM” value of the first is lower: -83.8% for the first, -43.3% for the second.

First: CCCn1c(N)c(Sc2ccc(C)cc2)c(=O)n(CCC)c1=O
Second: CCCCn1c(N)c(Sc2ccc(C)cc2)c(=O)[nH]c1=O
The “hERG current change (%, negative = inhibition) at 10uM” value of the first is lower: -14.3% for the first, 2% for the second.

Compared with `Cn1c(SCc2ccccc2Cl)nc(C(F)(F)F)cc1=O`, `COc1ccc(-c2cn3cccnc3n2)cc1F` is higher in “hERG current change (%, negative = inhibition) at 10uM” value: 1.65% for the first, 12.2% for the second.

Going from `Cc1cc(OCCOCCN(C)CCO)cc(C)c1Cl` to `N#Cc1ccccc1COC(=O)CCC(=O)c1cccs1`, the “hERG current change (%, negative = inhibition) at 10uM” value rises from -40.9% to -4.58%.

`S=C(Nc1ccc(Cl)cc1Cl)N1CCOCC1` was tested, and the “hERG current change (%, negative = inhibition) at 10uM” value was 11.1%.
